# Source: PubChem
# USP8 inh – blocks human USP8 ubiquitin-rhodamine cleavage; P40818; purified USP8, Ub-rhodamine cleavage fluorescence, 30 min; inhibition, % at 20 µM; hit rate 4.2% among 47,000; AID 1645853
# USP7 inh – blocks human USP7 ubiquitin-rhodamine cleavage | hit rate 0.3% among 47,000 | purified USP7, Ub-rhodamine cleavage fluorescence | inhibition, % at 20 µM | Q93009
# UCHL1 block – human UCHL1 deubiquitinase inhibition. inhibition, % at 20 µM. purified UCHL1, Ub-rhodamine cleavage fluorescence. hit rate 0.2% among 47,000
# USP10 block – blocks human USP10 ubiquitin-rhodamine cleavage. hit rate 1.1% among 47,000. inhibition, % at 20 µM. Q14694. purified USP10, Ub-rhodamine fluorescence, 60 min
# Numbers without * were called inactive. In the library only some 4.6% were active in any assay of this set; here they are far more common. Cut-off read from the data, not from the text of the source: active = inhibition above about 30%; inactive = the rest.
SMILES,USP8 inh,USP7 inh,UCHL1 block,USP10 block
O=C(CNC(=O)c1cc2c(=O)n3ccccc3nc2s1)c1ccccc1,43.7*,-33.7,-4.8,-2.0
O=C(CCc1nnc2n(Cc3ccccc3)c(=O)c3ccccc3n12)NCc1ccc2c(c1)OCO2,39.3*,-8.6,-1.2,43.7*
COc1ccc(N2C(=O)COc3c(OC)cccc3C2C(=O)NC2CCCC2)cc1 (stereo not drawn),4.1,-3.8,-3.6,2.4
O=C(NC1CCSc2ccccc21)c1cccc(Cl)c1 (stereo not drawn),-3.1,6.8,0.1,-0.5
O=C(C1CCC1)N1CCCC1c1ccnc(Nc2cnccn2)n1 (stereo not drawn),44.5*,0.6,1.2,-7.1
O=C(NC(Cc1ccccc1)c1nc2ccccc2[nH]1)c1ccccn1 (stereo not drawn),-39.9,0.4,-1.9,-3.1
